# Bioassay records from PubChem BioAssay.
# Shown are actives, neighbours in structure and some others; about 9.2% of the full set was active somewhere.
# ELG1 genotox = induces genotoxicity in HEK293T cells with luciferase-tagged ELG1. Potency, µM (series often up to 46 µM), for inactives: at the top dose activity change, positive = activation, most hits filed as activators. HEK293T ELG1-luciferase reporter, luminescence, 16 h. AID 504466. 1.3% of 330,000 active; note: % of control where 0% means no effect; nearly all actives have a fitted effect of over 60% in size
#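 16 hr compound incubation (37 °C, 5% CO2) of HEK293T cells carrying luciferase-tagged ELG1; luciferase then measured by ONE-Glo luminescence after 30 min at RT.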
# ELG1 DNA repair = blocks ELG1-dependent DNA repair in HEK293T cells; HEK293T ELG1-luciferase reporter, luminescence, 16 h; DNA damage induced by 5-fluorouridine; Potency, µM (titrated, usually from 46.1 µM), for the others: at the top dose activity change, negative = inhibition, most hits filed as inhibitors; 2.3% of 330,000 active; note: % is set by controls: 0 for no effect and ±100 for the full control effect; nearly all actives have a fitted effect of over 55% in size
#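 Reporter activity after DNA damage by 5-fluorouridine is monitored. Compound-treated cells incubate 16 hr at 37 °C, then ONE-Glo is added for 30 min before luminescence reading.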
# Rab9 promoter act = activators of Rab9 promoter; 2.8% of 320,000 active; Potency, µM (top dose mostly 9.22 µM), without a hit: top-dose activation, negative = inhibition, hits mostly activators; Huh7 Rab9 promoter-luciferase reporter, luminescence, 24 h; note: % of control where 0% means no effect; nearly all actives have a fitted effect of over 60% in size
#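 Huh7 cells stably carrying a Rab9 promoter-luciferase reporter, 1500 cells per well in OP-MEM I with 10% FBS, treated with compound 24 hours at 37C. Luciferase activity read by luminescence after 10 minutes with Amplite reagent.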
# FLuc counter = inhibits or activates purified firefly luciferase, miR-21 counter-screen; 6.9% of 360,000 active; Potency, µM (doses to about 57.5 µM), without a hit: top-dose activity change, negative = inhibition, most hits filed as inhibitors; P08659; purified FLuc, Km substrates, luminescence inhibition;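 note: plate controls were vehicle for no effect and reference inhibitor for full effect; nearly all actives have a fitted effect of over 55% in size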
# Target sequence (P08659 whole entry, looked up): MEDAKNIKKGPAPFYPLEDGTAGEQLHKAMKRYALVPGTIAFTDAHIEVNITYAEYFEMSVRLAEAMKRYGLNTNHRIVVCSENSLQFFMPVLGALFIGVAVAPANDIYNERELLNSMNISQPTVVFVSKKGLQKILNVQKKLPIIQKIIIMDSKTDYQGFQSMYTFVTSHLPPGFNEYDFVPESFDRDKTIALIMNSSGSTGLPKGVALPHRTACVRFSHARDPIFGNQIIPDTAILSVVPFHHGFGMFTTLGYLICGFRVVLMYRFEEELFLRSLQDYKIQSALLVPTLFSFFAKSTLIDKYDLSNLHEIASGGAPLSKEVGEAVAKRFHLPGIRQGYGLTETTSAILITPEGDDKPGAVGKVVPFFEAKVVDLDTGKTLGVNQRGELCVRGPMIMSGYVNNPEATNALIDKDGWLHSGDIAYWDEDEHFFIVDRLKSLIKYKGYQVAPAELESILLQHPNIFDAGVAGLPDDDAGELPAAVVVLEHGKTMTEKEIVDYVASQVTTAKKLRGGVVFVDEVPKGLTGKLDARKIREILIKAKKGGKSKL
#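 Biochemical qHTS of compounds, final roughly 60 µM downward over six points, against 10 nM purified firefly luciferase using Km concentrations of substrates (10 uM D-luciferin, 10 uM ATP) in Tris acetate pH 7.5 buffer; luminescence output.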
# NPC1 prom act = activators of NPC1 promoter; Huh7 NPC1 promoter luciferase reporter, 24 h; 2.4% of 320,000 active; Potency, µM (top dose mostly 9.22 µM), for inactives: at the highest dose activation, most hits filed as activators; note: % of control where 0% means no effect; nearly all actives have a fitted effect of over 60% in size
#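 Luminescence read-out of NPC1 promoter-driven luciferase in stably transfected Huh7 cells; compounds delivered in DMSO and left 24 h at 37C, 5% CO2, qHTS titration format.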
# SMN2 splice enh = SMN2 splice variant enhancement | HEK293 SMN2-luciferase splicing reporter, luminescence, 30-36 h | Potency, µM (series often up to 46.1 µM), without a hit: top-dose activity change, positive = activation, usual class: activators | 2.8% of 210,000 active | AID 1458; note: % of control where 0% means no effect; nearly all actives have a fitted effect of over 55% in size
#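 HEK293 cells carry an SMN2 […]–luciferase reporter in which exon 7 inclusion puts luciferase in frame. Cells were plated 10-12 h before compound addition, then incubated 30-36 h at 37C. ONE-Glo luminescence was read; sodium butyrate at 4.5 mM final served as control.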
# The depositor's hits bear a star; ? = inconclusive; . = no result given. Calls come from the whole dose curve; as a rule, active = well fitted curve in the direction sought with a large enough effect; inconclusive = small, poorly fitted or top-dose-only effect, or another doubt; inactive = no such curve, though single readings can be large; an effect the other way counts as inactive or inconclusive. Potency is the fitted concentration of half-maximal effect.
SMILES,ELG1 genotox,ELG1 DNA repair,Rab9 promoter act,FLuc counter,NPC1 prom act,SMN2 splice enh
CC1CCCC(C)N1C(=O)COC(=O)CNC(=O)c1sc2ccccc2c1Cl (centres undefined),1.4%,1.0%,-1.8%,?,-3.6%,.
CN(C)CCc1c[nH]c2ccc(CC3COC(=O)N3)cc12 (centres undefined),.,.,.,.,.,-3.4%
Cc1ccc(NC(=O)c2ccn(C)n2)c(Br)c1,5.17µM*,?,3.16µM*,6.01µM*,?,2µM*
COc1ccc(OC)c(NC(=O)c2ccc3nc(-c4ccccc4)c(-c4ccccc4)nc3c2)c1,-3.7%,23.1µM*,3.8%,3.6%,0.4%,0.7%
Cc1cc(=O)oc2cc(NC(=O)c3cc4ccccc4o3)ccc12,?,?,21.2%,-17.0%,?,7.2%
O=S1(=O)N=C(Nc2ccc(N3CCOCC3)c(Cl)c2)c2ccccc21,?,6.4%,3.55µM*,5.36µM*,?,12.6µM*
Cn1c(CNc2ccc(Cl)cc2)nc2ccccc21,4.61µM*,?,?,6.75µM*,4.47µM*,7.08µM*
N#Cc1nc(COc2cccc(Cl)c2)oc1NCc1ccco1,?,?,?,19µM*,19.3%,12.0%
COc1cc(NC(=O)CSc2nc3nc(C)c(Cc4ccccc4)c(C)n3n2)cc(OC)c1OC,.,.,.,-1.6%,.,.
Cc1ccc([N+](=O)[O-])cc1NC(=O)c1cccnc1,-2.3%,-7.4%,0.4%,1.1%,0.5%,.
COc1cccc(/C=C(\C#N)C(=O)Nc2ccc(NC(C)=O)cc2)c1OC,.,.,.,-4.0%,.,.
CCCCCC(=O)Nc1cccc(C2=NOC3(C2)C[C@@H](C(N)=O)N(C(=O)c2cc([N+](=O)[O-])cc([N+](=O)[O-])c2)C3)c1 (some centres undefined),-1.7%,-1.8%,0.0%,?,-8.4%,.
O=C(N/N=C/c1ccccc1)NC1CCCCC1,14.3%,?,22.0%,?,16.5%,25.6%
O=C(O)c1ccc2c(c1)OCO2,.,.,.,.,.,-21.2%
Cc1ccc2nc(-c3ccc(NC(=O)COC(=O)c4ccc(=O)[nH]c4)cc3)sc2c1,2.31µM*,?,0.562µM*,3.38µM*,0.355µM*,1.58µM*
CC(C)c1ccc(/C=C2\SC(=S)N(CCC(=O)NCCCn3ccnc3)C2=O)cc1,1.6%,?,-38.8%,2.39µM*,-7.2%,.
O=C1C(C=NCc2ccccn2)=C(O)c2ccccc21,?,?,3.98µM*,12µM*,2.24µM*,5.62µM*
COc1ncc2nc(CCc3ccccc3)c(=O)n(Cc3ccc(F)cc3)c2n1,.,.,.,.,.,-10.2%
Cc1ccc(-c2cc(C(=O)N3CCN(C(=O)c4ccco4)CC3)no2)cc1,9.9%,-11.3%,-3.8%,?,14.9%,-14.5%
CC(=O)c1ccc(NC(=O)Nc2cccc(Cl)c2)cc1,?,?,1.26µM*,16.9µM*,1.41µM*,11.2µM*
Cc1nn(C)cc1CNC(=O)Nc1cccc(Cl)c1,27.8%,?,3.55µM*,?,?,?
COc1ccc(C(=O)NCc2nnc(SCC(=O)NCc3ccco3)o2)cc1OC,5.0%,21.6%,0.1%,2.7%,-1.0%,.
COc1ccc(C=C(c2nc3ccccc3s2)c2nc3ccccc3s2)cc1O,?,-21.6%,5.7%,10.7µM*,-0.1%,-49.7%
C=C(C)C(=O)N1CC2(CC(c3cccc(NC(=O)COc4ccc(Cl)cc4)c3)=NO2)C[C@@H]1C(N)=O (some centres undefined),-4.6%,-25.9%,-7.4%,12µM*,1.3%,.
COc1cc(/C=C/c2ccc3c(Br)cc(Br)c(O)c3n2)ccc1O,?,?,-32.6%,-3.9%,-10.5%,.
Cc1nc2ccc(NC(=O)COc3ccccc3)cc2s1,15.8%,?,17.9%,?,3.4%,10.2%
O=C(O)c1ccc2ncsc2c1,14.2%,?,3.55µM*,?,?,.
Cc1noc(C(=O)Nc2cccnc2Cl)c1Cl,1.1%,11.4%,12.5%,4.2%,-2.9%,.
